Assay results taken from PubChem BioAssay AID1159580 (chemical genetic matrix, 2015).
About 2,000 (36%) of roughly 5,500 compounds were called active. Another 18% or so got no clear call; they are omitted. Cut-off read from the data, not from the text of the source: active = normalized growth mostly below about 0.91 (no sharp cut-off); inconclusive = no clear call, values can overlap the other calls; inactive = mostly above about 0.92. This is one part of the list.

Assay: chemical genetic growth profiling, strain panel (AID 1159580);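 note: tested at 20 µM; growth read once vehicle control cultures reached saturation at 30 °C; 1 = growth at the plate median or of vehicle wells; lower values mean less growth of the strain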
Settings: growth OD

Measured: normalized growth

N[C@H](Cc1ccccc1)C(=O)O
inactive: S. cerevisiae deletion strains, locus YJR043C, strain POL32, hits give low values 1.01 | S. cerevisiae deletion strains, locus YJR066W, strain TOR1, hits give low values 0.943 | S. cerevisiae deletion strains, locus YKL009W, strain mrt4, hits give low values 1.01 | S. cerevisiae deletion strains, locus YKL068W, hits give low values 1.01 | S. cerevisiae deletion strains, locus YKL085W, strain MDH1 (second series), hits give low values 1.01 | S. cerevisiae deletion strains, locus YKL085W, strain MDH1, hits give low values 1.01 | S. cerevisiae deletion strains, locus YKL160W, strain elf1, hits give low values 1.04 | S. cerevisiae deletion strains, locus YKL190W, strain CNB1, hits give low values 1.02 | S. cerevisiae deletion strains, locus YKR001C, strain vps1, hits give low values 0.997 | S. cerevisiae deletion strains, locus YKR026C, strain gcn3, hits give low values 0.988 | S. cerevisiae deletion strains, locus YKR091W, strain srl3, hits give low values 1 | S. cerevisiae deletion strains, locus YLL001W, strain dnm1, hits give low values 0.973 | S. cerevisiae deletion strains, locus YLL026W, hits give low values 0.984 | S. cerevisiae deletion strains, locus YLL041C, strain sdh2, hits give low values 1 | S. cerevisiae deletion strains, locus YLR027C, strain aat2, hits give low values 1 | S. cerevisiae deletion strains, locus YLR039C, strain RIC1, hits give low values 1.02 | S. cerevisiae deletion strains, locus YLR058C, strain SHM2, hits give low values 1.02 | S. cerevisiae deletion strains, locus YLR102C, strain apc9, hits give low values 0.995 | S. cerevisiae deletion strains, locus YLR113W, strain HOG1, hits give low values 1.05 | S. cerevisiae deletion strains, locus YLR221C, strain rsa3, hits give low values 0.975 | S. cerevisiae deletion strains, locus YLR258W, strain gsy2, hits give low values 1.03 | S. cerevisiae deletion strains, locus YLR262C, strain YPT6 (second series), hits give low values 0.987 | S. cerevisiae deletion strains, locus YLR262C, strain YPT6, hits give low values 1.04 | S. cerevisiae deletion strains, locus YLR268W, strain sec22, hits give low values 0.994 | S. cerevisiae deletion strains, locus YLR320W, strain mms22, hits give low values 0.949 | S. cerevisiae deletion strains, locus YLR330W, strain CHS5, hits give low values 1.02 | S. cerevisiae deletion strains, locus YLR342W, strain FKS1 (second series), hits give low values 1 | S. cerevisiae deletion strains, locus YLR342W, strain FKS1, hits give low values 1.02 | S. cerevisiae deletion strains, locus YLR357W, strain rsc2, hits give low values 1.01 | S. cerevisiae deletion strains, locus YLR370C, strain arc18, hits give low values 1 | S. cerevisiae deletion strains, locus YLR371W, strain rom2, hits give low values 0.982 | S. cerevisiae deletion strains, locus YLR384C, strain iki3, hits give low values 0.991 | S. cerevisiae deletion strains, locus YLR418C, strain cdc73, hits give low values 0.975 | S. cerevisiae deletion strains, locus YML016C, strain PPZ1, hits give low values 1.01 | S. cerevisiae deletion strains, locus YML032C, strain rad52, hits give low values 0.986 | S. cerevisiae deletion strains, locus YML120C, strain ndi1, hits give low values 0.987 | S. cerevisiae deletion strains, locus YML124C, strain tub3, hits give low values 0.997 | S. cerevisiae deletion strains, locus YMR058W, strain fet3, hits give low values 0.987 | S. cerevisiae deletion strains, locus YMR078C, strain ctf18, hits give low values 1 | S. cerevisiae deletion strains, locus YMR125W, strain sto1, hits give low values 1 | S. cerevisiae deletion strains, locus YMR129W, hits give low values 0.978 | S. cerevisiae deletion strains, locus YMR205C, strain PFK2, hits give low values 0.985 | S. cerevisiae deletion strains, locus YMR223W, strain ubp8, hits give low values 1.01 | S. cerevisiae deletion strains, locus YMR231W, strain pep5, hits give low values 0.984 | S. cerevisiae deletion strains, locus YMR263W, strain SAP30, hits give low values 1.01 | S. cerevisiae deletion strains, locus YMR307W, strain GAS1, hits give low values 1.01 | S. cerevisiae deletion strains, locus YNL067W, strain RPL9B, hits give low values 1.02 | S. cerevisiae deletion strains, locus YNL071W, strain lat1, hits give low values 0.983 | S. cerevisiae deletion strains, locus YNL128W, strain TEP1, hits give low values 1.02 | S. cerevisiae deletion strains, locus YNL153C, strain GIM3, hits give low values 1.03 | S. cerevisiae deletion strains, locus YNL183C, strain NPR1, hits give low values 0.988 | S. cerevisiae deletion strains, locus YNL209W, strain ssb2, hits give low values 1.02 | S. cerevisiae deletion strains, locus YNL233W, strain BNI4, hits give low values 1.01 | S. cerevisiae deletion strains, locus YNL248C, strain rpa49, hits give low values 1 | S. cerevisiae deletion strains, locus YNL250W, strain rad50, hits give low values 1 | S. cerevisiae deletion strains, locus YNL271C, strain bni1, hits give low values 1.01 | S. cerevisiae deletion strains, locus YNL298W, strain CLA4, hits give low values 1.02 | S. cerevisiae deletion strains, locus YNL307C, strain MCK1, hits give low values 0.993 | S. cerevisiae deletion strains, locus YNL322C, strain KRE1 (second series), hits give low values 1.03 | S. cerevisiae deletion strains, locus YNR049C, strain mso1, hits give low values 1 | S. cerevisiae deletion strains, locus YNR052C, strain pop2, hits give low values 1.01 | S. cerevisiae deletion strains, locus YOL006C, strain TOP1, hits give low values 1.03 | S. cerevisiae deletion strains, locus YOL012C, strain htz1 2.29 | S. cerevisiae deletion strains, locus YOL147C, strain pex11, hits give low values 1.01 | S. cerevisiae deletion strains, locus YOR001W, strain rrp6, hits give low values 0.943 | S. cerevisiae deletion strains, locus YOR061W, strain CKA2, hits give low values 1.02 | S. cerevisiae deletion strains, locus YOR069W, strain VPS5, hits give low values 1.01 | S. cerevisiae deletion strains, locus YOR070C, strain gyp1, hits give low values 0.983 | S. cerevisiae deletion strains, locus YOR080W, strain dia2, hits give low values 0.988 | S. cerevisiae deletion strains, locus YOR083W, strain WHI5, hits give low values 0.991 | S. cerevisiae deletion strains, locus YOR106W, strain vam3, hits give low values 1.03 | S. cerevisiae deletion strains, locus YOR136W, strain idh2, hits give low values 1 | S. cerevisiae deletion strains, locus YOR144C, strain elg1, hits give low values 0.999 | S. cerevisiae deletion strains, locus YOR184W, strain ser1, hits give low values 0.994 | S. cerevisiae deletion strains, locus YOR231W, strain MKK1, hits give low values 1.08 | S. cerevisiae deletion strains, locus YOR265W, strain rbl2, hits give low values 0.992 | S. cerevisiae deletion strains, locus YOR270C, strain vph1, hits give low values 0.986 | S. cerevisiae deletion strains, locus YOR290C, strain snf2, hits give low values 1.02 | S. cerevisiae deletion strains, locus YOR316C, strain cot1, hits give low values 1 | S. cerevisiae deletion strains, locus YPL051W, strain arl3, hits give low values 1.01 | S. cerevisiae deletion strains, locus YPL078C, strain atp4, hits give low values 1.03 | S. cerevisiae deletion strains, locus YPL106C, strain sse1, hits give low values 1.03 | S. cerevisiae deletion strains, locus YPL240C, strain hsp82, hits give low values 0.994 | S. cerevisiae deletion strains, locus YPL256C, strain CLN2, hits give low values 1.06 | S. cerevisiae deletion strains, locus YPR119W, strain clb2, hits give low values 0.995 | S. cerevisiae deletion strains, locus YPR141C, strain kar3, hits give low values 1 | S. cerevisiae deletion strains, locus YPR163C, strain tif3, hits give low values 1 | S. cerevisiae deletion strains, locus YPR167C, strain met16, hits give low values 1 | S. cerevisiae deletion strains, strain wtn01, hits give low values 0.996 | S. cerevisiae strains, strain wild type, hits give low values 1.01
